# Assay results published in PubChem BioAssay (NCATS).
# Records with an inconclusive call do not appear. Entries that show only a call come without a potency. Active and inactive are the calls of the source. Calls come from the whole dose curve; as a rule, active = well fitted cell-killing curve with a large enough effect; inconclusive = small, poorly fitted or top-dose-only effect; inactive = flat fitted curve, though single readings scatter.
# Assay: qHTS of pediatric cancer cell lines to identify multiple opportunities for drug repurposing: Primary screen for DAOY cells (AID 1347090); note: nearly all actives have a fitted effect of over 55% in size
# Settings: DAOY medulloblastoma viability, CellTiter-Glo luminescence, 48 h; series mostly up to 46 µM
# Excerpt: Drug repurposing or repositioning has been offered as a strategy for drug development in oncology programs. This approach has special potential for childhood cancers and other rare or orphan diseases, where the expected return on new drug development has been a disincentive to pharmaceuticals.
# In this project we exploit the poly-pharmacology of drugs to discover new indications via phenotypic screening of a panel of 19 well-characterized cell lines derived from solid tumors seen in children and adolescents. The goal is to identify approved drugs with previously unrecognized anticancer properties that has the potential to reveal new mechanisms and biological processes involved in carcinogenesis or drug resistance. We employed a titration-based paradigm (quantitative high-throughput screening or qHTS), where all compounds were tested at multiple concentrations for their effect on cell viability. Concentration-response curves (CRCs) were derived directly from the primary screen, and both potency and efficacy values were used to identify compounds with robust bioactivity profiles. We screened the NIH Chemical Genomics Center (NCGC) Pharmaceutical Collection (NPC) and Mechanism Interrogation Plate (MIPE) small molecule collections of approved and investigational compounds against these cell lines; and measured metabolically active cells after 48 hours of compound treatment as a proxy for cell viability.
# Assay Submitter: Nathalia J. Martinez, National Center for Advancing Translational Sciences, National Institutes of Health, Rockville, MD, USA; email: natalia.martinez@nih.gov
# [1] Shen, M et al. Quantitative high-throughput phenotypic screening of pediatric cancer cell lines identifies multiple opportunities for drug repurposing. Oncotarget 2017 Dec 19;9(4):4758-4772. PMID 29435139.
# The cells were obtained from University of North Carolina (UNC), Pediatric Preclinical Testing Program (PPT), and Coriell Institute (CI).
# qHTS cell viability assay:
# Cells were assayed in growth media at a density of 500-1,000 cells/well. Five microliters of cells were dispensed into 1,536-well, white, solid-bottom, TC-treated plates (Greiner Bio One) using a multidrop dispenser and incubated at 37 degrees C, 5% CO2, under a humidified atmosphere for 5 hours. Twenty-three nanoliters of compounds and controls (neutral control DMSO or positive control bortezomib at final concentration of 2.3 µM) were subsequently transferred by Kalypsys pintool. For primary screens, the MIPE collection was tested at 11-point dilutions (final concentrations range from 0.78 nM to 46 µM) and the NPC collection at 8-point dilutions (final concentrations range from 0.59 nM to 46 µM). Compounds tested in follow-up screens were assayed at 11-point dilutions. Cells were incubated for 48 hours, followed by addition of 3 uL of CellTiter-Glo (Promega). After a 15 min incubation at room temperature, samples were analyzed for luminescence intensity using a ViewLux High-throughput CCD imager equipped with clear filters.
# Potency is the fitted concentration of half-maximal effect.
row,Compound,Potency
1,CCCCNc1ccc(C(=O)OCCN(C)C)cc1,inactive
2,NC1=NCC2c3ccccc3Cc3ccccc3N12 (stereo not given),inactive
3,C[N+](C)(C)CCOC(N)=O,inactive
4,C#CCN(C)CCCOc1ccc(Cl)cc1Cl,inactive
5,Cc1nc2c([nH]1)c(=O)n(C)c(=O)n2Cc1ccco1,inactive
6,COc1ccc2c(c1OC)C(=O)O[C@@H]2[C@H]1c2c(cc3c(c2OC)OCO3)CCN1C,inactive
7,Nc1nc(N)c2nc(-c3ccccc3)c(N)nc2n1,26.6 µM (active)
8,COCC(=O)O[C@]1(CCN(C)CCCc2nc3ccccc3[nH]2)CCc2cc(F)ccc2[C@@H]1C(C)C,inactive
9,CNC1(C)C2CCC(C2)C1(C)C (stereo not given),inactive
10,c1ccc2c(c1)CCCC2C1=NCCN1 (stereo not given),inactive
11,COC(=O)[C@@H](N)Cc1ccc(O)c(O)c1,inactive
12,OCCN1CCN(CC/C=C2/c3ccccc3Sc3ccc(C(F)(F)F)cc32)CC1,inactive
13,c1cc(CN2CCCCC2)cc(OCCCNc2nc3ccccc3s2)c1,inactive
14,CNCCC(Oc1ccccc1OC)c1ccccc1 (stereo not given),inactive
15,Cc1cccc(C)c1NC(=O)C(C)N (stereo not given),inactive
16,Cc1ccc(=O)n(-c2ccccc2)c1,inactive
17,NC(=Nc1ccccc1)Nc1ccccc1,inactive
18,CCc1cccc(N(C)C(N)=Nc2cccc3ccccc23)c1,inactive
19,CC(=O)[C@]1(O)Cc2c(O)c3c(c(O)c2[C@@H](O[C@H]2C[C@H](N)[C@H](O)[C@H](C)O2)C1)C(=O)c1ccccc1C3=O,2.11 µM (active)
20,COc1ccc(CCN(C)CCCC(C#N)(c2cc(OC)c(OC)c(OC)c2)C(C)C)cc1OC (stereo not given),inactive

row,Compound,Potency
1,C[N+](C)(C)CCOC(=O)CCC(=O)OCC[N+](C)(C)C,inactive
2,O=C(CCNNC(=O)c1ccncc1)NCc1ccccc1,inactive
3,COc1ccc(CN(CCN(C)C)c2ccccn2)cc1,inactive
4,Fc1ccc(C(c2ccc(F)cc2)N2CCN(C/C=C/c3ccccc3)CC2)cc1,inactive
5,O=C(O)CN(CCN(CC(=O)O)CC(=O)O)CCN(CC(=O)O)CC(=O)O,inactive
6,CCCCCN(CCCCC)C(=O)C(CCC(=O)O)NC(=O)c1ccc(Cl)c(Cl)c1 (stereo not given),inactive
7,Cc1nnc(SCC2=C(C(=O)O)N3C(=O)[C@@H](NC(=O)Cn4cnnn4)[C@H]3SC2)s1,inactive
8,CCC(=O)c1ccc2c(c1)N(CCCN(C)C)c1ccccc1S2,inactive
9,COc1cc(Cc2cnc(N)nc2N)cc(OC)c1OC,inactive
10,O=C(O)CP(=O)(O)O,inactive
11,Brc1c(NC2=NCCN2)ccc2nccnc12,inactive
12,CC[N+](C)(C)c1cccc(O)c1,inactive
13,CN=C(NC#N)NCCSCc1nc[nH]c1C,inactive
14,C[C@]12C=CC(=O)C=C1CC[C@H]1[C@@H]3C[C@@H](O)[C@](O)(C(=O)CO)[C@@]3(C)C[C@H](O)[C@@]12F,inactive
15,CN1C[C@H](C(=O)N[C@]2(C)O[C@@]3(O)[C@@H]4CCCN4C(=O)[C@H](Cc4ccccc4)N3C2=O)C[C@@H]2c3cccc4[nH]cc(c34)C[C@H]21,inactive
16,CO[C@@]1(NC(=O)CSCC#N)C(=O)N2C(C(=O)O)=C(CSc3nnnn3C)CS[C@@H]21,inactive
17,NS(=O)(=O)c1cc2c(cc1Cl)NC(C1CC3C=CC1C3)NS2(=O)=O (stereo not given),inactive
18,CC(C)(Oc1ccc(CCNC(=O)c2ccc(Cl)cc2)cc1)C(=O)O,inactive
19,CCn1ccnc1CC1COc2ccccc2O1 (stereo not given),inactive
20,CN(C)CC/C=C1\c2ccccc2COc2ccccc21,inactive
